Experiment [1] is described as follows: qHTS Assay for Identification of Small Molecule Antagonists for Thrombopoietin (TPO) Signaling Pathway (AID 918). Further: potency means the concentration at half of the fitted maximal effect; nearly all actives have a fitted effect of over 60% in size. The following applies: TPO-dependent cell signaling reporter, antagonist mode. The essentials: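 First, Ba/F3 reporter cells expressing human TPO receptor were held overnight without IL-3. Next, compound and 26 pM TPO were added. After 24 hrs incubation at 37 C, luciferase luminescence under the Glycoprotein IIb promoter was recorded.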

Experiment [2] can be described thus: qHTS for differential inhibitors of proliferation of Plasmodium falciparum line 7G8 (AID 1815).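 Further: parasite growth measured after three days of incubation.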 Further: potency means the concentration at half of the fitted maximal effect. The settings on record: Plasmodium falciparum 7G8 proliferation inhibition; series mostly up to 28.7 µM.
Experiment [3] can be described thus: qHTS for differential inhibitors of proliferation of Plasmodium falciparum line 3D7 (AID 1876).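 Further: parasite growth measured after three days of culture; 0% = vehicle wells and -100% = reference inhibitor wells.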 The settings on record: P. falciparum 3D7 proliferation inhibition; series mostly up to 28.7 µM.
A short description of experiment [4]: qHTS for differential inhibitors of proliferation of Plasmodium falciparum line D10 (AID 1877).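 Further: parasites grown with compound for 72 h before DNA staining; plate controls were vehicle wells for no effect and reference inhibitor wells for full effect.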 The settings on record: series mostly up to 28.7 µM.
Experiment [5] in a line: qHTS for differential inhibitors of proliferation of Plasmodium falciparum line Dd2 (AID 1882).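 Further: compound exposure of 72 h on infected erythrocytes; plate controls were DMSO vehicle for no effect and 0.29 µM artemisinin for full effect; nearly all actives have a fitted effect of over 65% in size.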 The settings on record: Potency: Plasmodium falciparum Dd2 proliferation inhibition; series mostly up to 28.7 µM. Summed up: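 SYBR Green I DNA fluorescence read-out, ex 485/em 535 nm. Signals were normalized to 0.29 uM artemisinin and DMSO wells, then corrected using vehicle-only plates flanking each stack. Parasite growth ran 72 h in erythrocytes before lysis.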

A short description of experiment [6]: qHTS for differential inhibitors of proliferation of Plasmodium falciparum line HB3 (AID 1886).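 Further: parasites grown with compound for 72 h before SYBR Green readout; plate controls were vehicle for no effect and reference inhibitor for full effect.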 The following applies: Potency: Plasmodium falciparum HB3 proliferation inhibition; series mostly up to 28.7 µM.
In experiment [7] the target is ATP-dependent DNA helicase Q1 (Homo sapiens) (UniProt P46063). In words: qHTS Validation Assay for Inhibitors of RecQ-Like Dna Helicase 1 (RECQ1) (AID 2353).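 Further: plate controls were DMSO vehicle for no effect and enzyme-free control for full effect.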 The settings on record: recombinant RECQ1 helicase DNA unwinding assay; series mostly up to 25.6 µM. Summed up:
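50 nM RECQ1T1 preincubated 15 min with compound in Tris pH 8.0 buffer with MgCl2, DTT, Tween-20 and 2.5 ug/ml poly(dI-dC); started with 200 nM TAMRA/BHQ-2 forked duplex and 2 mM ATP. Unwinding read as fluorescence (525/598 nm), two reads 2 h apart.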

The nature of experiment [8]: Validation screen for small molecules that induce DNA re-replication in MCF 10A normal breast cells (AID 463097). Further: nearly all actives have a fitted effect of over 60% in size. Further: potency means the concentration at half of the fitted maximal effect. The following applies: MCF 10A cells, DNA re-replication phenotype imaging; series mostly up to 46.1 µM. Summed up: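 DNA re-replication was detected as a rise in nuclei with elevated Hoechst fluorescence after a 48 hr compound exposure of MCF 10A cells at 37 C.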

Experiment [9] addresses M-phase phosphoprotein 8 (Homo sapiens) (UniProt Q99549). In words: qHTS Validation Assay for Inhibitors for MPP8 Chromodomain Interactions with Methylated Histone Tails (AID 488949). Further: nearly all actives have a fitted effect of over 55% in size. Further: potency means the concentration at half of the fitted maximal effect. The settings on record: AlphaScreen MPP8 binding to H3K9me3 peptide; series mostly up to 114 µM. The essentials: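 Disruption of the preformed MPP8–trimethyl-H3K9 peptide complex (both 50 nM, 30 min, RT) is measured after 30 min compound exposure, using AlphaScreen proximity beads; aurintricarboxylic acid titration serves as plate control.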

Experiment [10] addresses Thyrotropin receptor (Homo sapiens) (UniProt P16473). In words: qHTS Assay for Antagonists of the Thyroid Stimulating Hormone Receptor (AID 488980). Further: 0% is about no effect. The settings on record: TSHR-expressing cells, cAMP antagonist read-out; series mostly up to 57.5 µM. Summed up: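 Cells expressing human TSHR (HEK293) are dispensed in HBSS/HEPES containing 70 uM RO 20-1724, compound is added, then TSH at EC80 (4 nM final). Antibody in lysis buffer follows, 30 minutes at room temperature before HTRF detection.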

Experiment [11] concerns the target Thyrotropin-releasing hormone receptor (Homo sapiens) (UniProt P34981). Kind of experiment: qHTS for Small Molecule Agonists and Allosteric Enhancers of Human TRH Receptor: Validation Screen for Agonists (AID 493127;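 active means calcium activation more than 3 SD above the typical response in the agonist read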;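 further: intracellular calcium rise by fluo-8 fluorescence before TRH EC20 addition; 0% is about no effect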). The following applies: TRH receptor agonist cell assay; at 2 µM; active compounds read high. Summed up: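 Gq-coupled calcium mobilization in TRHR cells after compound addition, monitored kinetically with fluo-8 dye on an FDSS reader.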

For experiment [12], the target named is Galactokinase (Homo sapiens) (UniProt P51570). In words: qHTS Validation Assay for Inhibitors of Human Galactokinase (GALK) (AID 493189). Further: 0% is about no effect. The following applies: purified human GALK enzyme activity, qHTS 7-point titration; series mostly up to 57.5 µM. Summed up:
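Compounds were pin-transferred into ATP buffer, then GALK-galactose mix was added (final 5 nM enzyme, 100 uM galactose, 35 uM ATP). After 1 h at room temperature, remaining ATP was measured luminescently.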

Experiment [13] can be described thus: Validation screen for small molecules that induce DNA re-replication in SW480 colon adenocarcinoma cells (AID 504364). Further: 0% is about no effect. The following applies: DNA re-replication phenotype (high-content imaging); series mostly up to 46.1 µM. The essentials: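 Cells are treated 48 hr with test compound, stained 40 min with Hoechst at 37 C, and scanned for nuclear fluorescence; compounds inducing re-replication increase nuclei with elevated intensity.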

Experiment [14] addresses Endonuclease 4 (Escherichia coli (strain K12)) (UniProt P0A6C1). In words: Counterscreen for APE1 Inhibitors: qHTS Validation Assay for Inhibitors of Endonuclease IV (AID 1708). Further: on the % scale 0 is the no-effect control and ±100 the full control effect. The following applies: E. coli endonuclease IV, DNA cleavage fluorescence; series mostly up to 57.1 µM. The essentials: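 Cleavage of a quenched abasic-site DNA duplex (50 nM, 5'-TAMRA, 3'-BHQ-2) by 2 nM enzyme is followed as fluorescence increase. Compounds are preincubated with enzyme 15 min at room temperature before substrate addition.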

Experiment [15] in a line: Quantitative high throughput screen for delayed death inhibitors of the malarial parasite plastid, 96 hour incubation (AID 488745).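 Further: luciferase-expressing P. falciparum in erythrocytes at 2% hematocrit and 0.1% parasitemia; on the % scale 0 is the no-effect control and ±100 the full control effect; nearly all actives have a fitted effect of over 70% in size.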 The following applies: Plasmodium falciparum growth; series mostly up to 28.7 µM. Summed up:
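Growth of reporter-bearing P. falciparum in red cells is measured after 96 h with compound, covering two erythrocytic cycles. Luminescence from the integrated luciferase serves as the growth signal.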

Experiment [16] in a line: Quantitative high throughput screen for delayed death inhibitors of the malarial parasite plastid, 48 hour incubation (AID 488752). Further: on the % scale 0 is the no-effect control and ±100 the full control effect; nearly all actives have a fitted effect of over 65% in size. The settings on record: Plasmodium falciparum growth; series mostly up to 28.7 µM. Summed up: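 One parasite generation (48 h, 37 C, 5% CO2) of luciferase-reporter P. falciparum in erythrocytes is run with test compound; decreased luminescence indicates inhibited growth.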

Experiment [17] has as its target Lysosomal acid glucosylceramidase (Homo sapiens) (UniProt P04062). Kind of experiment: Glucocerebrosidase-p2 (AID 348; in the data active means potency below about 10 µM; further: potency means the concentration at half of the fitted maximal effect). The settings on record: purified GBA, blue fluorogenic substrate, 40 min. Summed up:
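Compounds titrated from 0.6 nM upwards against 0.2 nM enzyme in pH 5.9 citric acid/KH2PO4, taurocholate, tween-20; blue fluorogenic substrate 80 uM, 40 min room temperature, stopped and read Ex 365/Em 440 for AC50.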

Experiment [18] concerns the target Phospholipid hydroperoxide glutathione peroxidase GPX4 (Homo sapiens) (UniProt P36969). In words: Primary qHTS Assay for Inhibitors of Recombinant Selenoprotein Glutathione Peroxidase 4 (GPX4) (AID 1845192). Further: nearly all actives have a fitted effect of over 65% in size. The settings on record: recombinant GPX4, GR-coupled NADPH fluorescence, 15 min; series mostly up to 50 µM. The essentials: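 GR-coupled assay: recombinant GPX4 preincubated 30 min with compound at room temperature; final 200 nM GPX4, 1 mM GSH, 0.5 mM cumene hydroperoxide, 0.5 mM NADPH, 100 nM GR, 0.01% BSA, pH 7.5 Tris. NADPH fluorescence (340/450 nm) read at 0 and 15 min.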

The nature of experiment [19]: qHTS Assay for Identification of Small Molecule Antagonists for NFkB Signaling Pathway (AID 895; active means well fitted inhibition curve with a large enough effect in the signal ratio, with a control signal flat, not every such curve was filed as active; the % refers to the signal ratio; further: on the % scale 0 is the no-effect control and ±100 the full control effect). The following applies: NFkB beta-lactamase reporter cells, FRET ratio 460/530, stimulated with 10 pM TNF alpha; series mostly up to 38.3 µM. Summed up: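 ME-180 NFkB-bla cells (beta-lactamase under NFkB response element), plated overnight, treated with compound then 10 pM TNF alpha (about EC50) for 5 hrs at 37 C. LiveBLAzer FRET read at 460/530 nm emission, 405 nm excitation.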

A short description of experiment [20]: Viability counterscreen for antagonist of constitutive androstane receptor (CAR) against the NCATS DSHEA and TCM libraries (AID 1794837).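 Further: compound exposure lasted 24 h before viability reading; 0% is about no effect.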 The settings on record: CAR reporter cell line viability counterscreen, qHTS; series mostly up to 40 µM. The essentials: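 Fluorescence from CellTiter-Fluor reports live-cell protease activity in HepG2-CYP2B6-hCAR cells treated for 24 h with substances alongside 48 uM CITCO.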

Unmarked numbers belong to inactive results. Results filed as inconclusive are left out. The source made the active and inactive calls. Unless noted, the call rests on the fitted dose curve; in most records, active means well fitted curve in the direction sought with a large enough effect; inconclusive means small, poorly fitted or top-dose-only effect, or another doubt; inactive means no such curve, though single readings can be large; an effect the other way counts as inactive or inconclusive. Where only a bound is given, the exact number is not on record here.

Sequence of ATP-dependent DNA helicase Q1 (Homo sapiens) (P46063 whole entry, looked up): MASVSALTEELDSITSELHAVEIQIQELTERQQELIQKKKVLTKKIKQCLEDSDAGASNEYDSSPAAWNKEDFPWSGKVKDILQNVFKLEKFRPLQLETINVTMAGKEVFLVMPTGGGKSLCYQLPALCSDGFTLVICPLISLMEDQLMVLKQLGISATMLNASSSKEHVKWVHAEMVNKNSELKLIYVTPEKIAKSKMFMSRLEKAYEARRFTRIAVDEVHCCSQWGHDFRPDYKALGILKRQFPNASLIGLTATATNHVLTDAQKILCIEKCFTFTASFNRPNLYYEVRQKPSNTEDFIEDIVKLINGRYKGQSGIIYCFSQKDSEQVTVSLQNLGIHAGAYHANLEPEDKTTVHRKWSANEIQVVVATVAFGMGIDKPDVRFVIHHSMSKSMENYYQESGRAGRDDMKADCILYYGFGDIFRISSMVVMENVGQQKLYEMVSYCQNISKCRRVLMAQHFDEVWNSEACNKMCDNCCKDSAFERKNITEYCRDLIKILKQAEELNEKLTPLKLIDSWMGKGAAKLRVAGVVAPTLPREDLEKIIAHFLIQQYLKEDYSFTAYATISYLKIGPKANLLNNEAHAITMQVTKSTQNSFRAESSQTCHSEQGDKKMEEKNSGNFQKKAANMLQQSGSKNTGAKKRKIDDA
Sequence of Thyrotropin receptor (Homo sapiens) (P16473 whole entry, looked up): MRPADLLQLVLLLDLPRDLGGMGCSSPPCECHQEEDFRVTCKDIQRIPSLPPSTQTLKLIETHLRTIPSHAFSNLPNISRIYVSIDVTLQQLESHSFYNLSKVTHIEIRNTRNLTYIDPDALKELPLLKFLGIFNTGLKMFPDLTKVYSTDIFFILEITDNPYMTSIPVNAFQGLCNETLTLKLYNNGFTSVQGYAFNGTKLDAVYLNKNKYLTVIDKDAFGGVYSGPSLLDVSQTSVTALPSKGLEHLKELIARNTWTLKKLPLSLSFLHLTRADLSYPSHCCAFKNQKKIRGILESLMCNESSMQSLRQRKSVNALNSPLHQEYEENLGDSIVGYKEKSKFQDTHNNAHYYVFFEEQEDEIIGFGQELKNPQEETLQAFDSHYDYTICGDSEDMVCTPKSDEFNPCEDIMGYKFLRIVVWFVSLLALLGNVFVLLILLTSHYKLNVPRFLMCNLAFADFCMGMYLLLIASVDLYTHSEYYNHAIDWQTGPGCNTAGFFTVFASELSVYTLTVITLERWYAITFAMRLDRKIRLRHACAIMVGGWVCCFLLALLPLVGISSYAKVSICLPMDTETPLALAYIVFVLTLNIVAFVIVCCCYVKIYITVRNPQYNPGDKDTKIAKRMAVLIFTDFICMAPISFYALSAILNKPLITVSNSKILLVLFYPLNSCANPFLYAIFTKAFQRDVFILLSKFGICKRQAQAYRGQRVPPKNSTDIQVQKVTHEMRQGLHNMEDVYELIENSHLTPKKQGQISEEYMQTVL
Sequence of Phospholipid hydroperoxide glutathione peroxidase GPX4 (Homo sapiens) (P36969 whole entry, looked up): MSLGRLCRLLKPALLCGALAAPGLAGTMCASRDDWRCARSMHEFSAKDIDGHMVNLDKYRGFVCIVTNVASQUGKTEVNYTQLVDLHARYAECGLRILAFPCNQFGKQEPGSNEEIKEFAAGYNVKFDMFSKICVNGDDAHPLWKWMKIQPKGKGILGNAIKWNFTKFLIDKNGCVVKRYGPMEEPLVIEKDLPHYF
Sequence of Thyrotropin-releasing hormone receptor (Homo sapiens) (P34981 whole entry, looked up): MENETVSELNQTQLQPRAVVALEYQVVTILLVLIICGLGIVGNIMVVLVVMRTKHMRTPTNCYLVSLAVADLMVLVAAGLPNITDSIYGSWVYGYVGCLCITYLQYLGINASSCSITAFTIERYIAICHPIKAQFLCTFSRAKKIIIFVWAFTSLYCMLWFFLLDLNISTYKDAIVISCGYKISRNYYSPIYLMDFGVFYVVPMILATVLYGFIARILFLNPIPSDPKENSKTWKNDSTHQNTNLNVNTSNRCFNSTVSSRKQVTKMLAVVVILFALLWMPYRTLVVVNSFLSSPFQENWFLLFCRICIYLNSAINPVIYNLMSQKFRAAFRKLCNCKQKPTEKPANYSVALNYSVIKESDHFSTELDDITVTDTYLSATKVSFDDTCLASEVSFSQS
Sequence of Galactokinase (Homo sapiens) (P51570 whole entry, looked up): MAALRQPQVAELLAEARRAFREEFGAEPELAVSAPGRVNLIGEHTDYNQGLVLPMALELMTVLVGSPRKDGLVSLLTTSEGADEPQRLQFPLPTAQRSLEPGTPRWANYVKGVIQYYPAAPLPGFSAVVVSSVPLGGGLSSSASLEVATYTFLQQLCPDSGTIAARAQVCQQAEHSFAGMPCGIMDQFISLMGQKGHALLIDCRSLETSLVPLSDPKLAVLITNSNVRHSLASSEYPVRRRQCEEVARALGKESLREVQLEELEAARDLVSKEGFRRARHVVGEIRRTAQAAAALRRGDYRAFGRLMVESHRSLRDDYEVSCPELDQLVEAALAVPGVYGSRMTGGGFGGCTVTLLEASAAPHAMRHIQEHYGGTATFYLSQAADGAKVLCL
Sequence of Lysosomal acid glucosylceramidase (Homo sapiens) (P04062 whole entry, looked up): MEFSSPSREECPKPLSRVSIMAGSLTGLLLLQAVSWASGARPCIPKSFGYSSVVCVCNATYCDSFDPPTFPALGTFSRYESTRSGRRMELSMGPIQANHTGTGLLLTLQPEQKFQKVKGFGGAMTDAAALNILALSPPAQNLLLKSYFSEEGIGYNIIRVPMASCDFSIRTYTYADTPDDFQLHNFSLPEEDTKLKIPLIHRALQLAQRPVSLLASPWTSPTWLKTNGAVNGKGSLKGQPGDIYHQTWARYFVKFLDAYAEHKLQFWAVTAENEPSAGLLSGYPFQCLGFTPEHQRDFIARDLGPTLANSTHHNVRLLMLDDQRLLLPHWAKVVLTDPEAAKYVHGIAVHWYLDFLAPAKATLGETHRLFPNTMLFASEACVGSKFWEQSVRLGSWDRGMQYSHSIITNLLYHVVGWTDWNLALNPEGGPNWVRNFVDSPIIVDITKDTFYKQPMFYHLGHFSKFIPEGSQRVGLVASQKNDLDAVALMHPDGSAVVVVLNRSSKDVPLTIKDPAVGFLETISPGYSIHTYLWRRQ
Sequence of M-phase phosphoprotein 8 (Homo sapiens) (Q99549 whole entry, looked up): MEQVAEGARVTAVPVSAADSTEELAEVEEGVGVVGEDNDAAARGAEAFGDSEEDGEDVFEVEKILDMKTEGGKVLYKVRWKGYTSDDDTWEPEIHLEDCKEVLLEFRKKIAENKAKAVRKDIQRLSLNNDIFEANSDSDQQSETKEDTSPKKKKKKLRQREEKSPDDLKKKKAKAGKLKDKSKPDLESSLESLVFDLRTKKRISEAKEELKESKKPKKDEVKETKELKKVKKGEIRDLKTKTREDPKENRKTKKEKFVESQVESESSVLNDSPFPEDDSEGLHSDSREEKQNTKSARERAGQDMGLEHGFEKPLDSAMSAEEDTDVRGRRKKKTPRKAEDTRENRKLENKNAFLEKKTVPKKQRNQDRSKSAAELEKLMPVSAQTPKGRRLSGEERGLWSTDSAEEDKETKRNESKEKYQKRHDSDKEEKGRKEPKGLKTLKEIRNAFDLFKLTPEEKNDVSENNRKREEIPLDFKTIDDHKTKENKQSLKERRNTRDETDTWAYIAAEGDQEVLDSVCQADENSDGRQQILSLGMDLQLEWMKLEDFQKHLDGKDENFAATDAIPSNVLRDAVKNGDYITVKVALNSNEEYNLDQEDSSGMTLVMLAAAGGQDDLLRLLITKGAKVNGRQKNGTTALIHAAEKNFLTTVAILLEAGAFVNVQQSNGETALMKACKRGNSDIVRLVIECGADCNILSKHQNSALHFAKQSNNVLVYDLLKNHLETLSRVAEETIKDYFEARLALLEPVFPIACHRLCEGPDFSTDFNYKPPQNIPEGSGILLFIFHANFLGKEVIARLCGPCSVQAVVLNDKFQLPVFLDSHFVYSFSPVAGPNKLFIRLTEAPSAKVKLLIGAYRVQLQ

In the case of `C[N+](C)(C)CCC(=O)c1cccc2ccccc12`, the values for the Potency in experiment [1], in experiment [8] and in experiment [9] were 2.51 µM (active), 1.78 µM (active) and 10 µM (active), respectively. The Potency entry in [2], in experiment [3], in [4], in experiment [5], in experiment [6] and in experiment [7] was “inactive” each time. Also, the result in experiment [10], in experiment [12] and in experiment [13] was inactive. Moreover, in [11], the activation is 3.69%.
`COc1ccc2c(c1)c(CC(=O)N1CCOCC1)c(C)n2C(=O)c1ccc(Cl)cc1`: the Potency entry in experiment [14], in experiment [7], in [15] and in [16] was “inactive” throughout. For the same compound, the Potency in experiment [2] is 10 µM (active). Moreover, the result in [10], in [12] and in [13] was inactive. The activation in [11] was 1.25%.
With `NCCNS(=O)(=O)c1cccc2cnccc12`, the Potency result in experiment [14], in experiment [3], in experiment [4], in experiment [5], in [6] and in experiment [7] was “inactive” each time. Further, the Potency result in [8], in experiment [15], in experiment [16] and in experiment [9] was “inactive” in each case. For the same compound, the result in experiment [10], in experiment [12] and in [13] was inactive. Besides, the activation in [11] was -0.5%.
In the case of `C=CCN1CCc2cc(O)c(O)cc2[C@H](c2ccccc2)C1`, in experiment [1], the Potency was 5.01 µM (active).
Regarding `NCCC[C@@H](N)C(=O)O`, the Potency in [17] was more than 11.4 µM.
Turning to `COc1cc([C@@H]2c3cc4c(cc3C(O[C@@H]3O[C@@H]5CO[C@@H](c6cccs6)OC5[C@H](O)[C@H]3O)C3COC(=O)[C@@H]32)OCO4)cc(OC)c1O` (stereo partly specified), in experiment [18], the Potency result is “inactive”.
Consider `N[C@H](Cc1ccccc1)C(=O)O`, for which the Potency result in [18] was “inactive”.
Consider `C[C@@H]1CCN=C(N)S1`, for which, in experiment [19], the Potency entry is “inactive”.
As for `CC/C=C\C/C=C\C/C=C\C/C=C\C/C=C\CCCCCC(=O)O`, in experiment [20], the viability change, negative = cytotoxic was -12.7% [at 5 µM].
As for `C[C@@H](C[C@H](N)C(=O)O)C(=O)O`, the Potency in [17] was more than 11.4 µM.
With `CN[C@@H]1[C@H](O)[C@H](O[C@@H]2[C@H](O)[C@@H](O[C@H]3O[C@H]([C@@H](C)NC)CC[C@H]3N)[C@@H](N)C[C@H]2N)OC[C@]1(C)O`, in experiment [18], the outcome was “inactive [at 9.73 µM]”.
For `CCCCC[C@H](O)CC(=O)CCc1ccc(O)c(OC)c1`, the call in experiment [20] was inactive.
As for `Cc1cccc([C@@H]2CN(C)CCc3c2cc(O)c(O)c3Cl)c1`, in [19], the Potency result is “inactive”.

Source of the values: PubChem BioAssay (NCATS).
